The results in this text go back to ChEMBL document CHEMBL2218924, “A broad activity screen in support of a chemogenomic map for kinase signalling research and drug discovery” (Biochem J, 2013).

Test [1] addresses T1, Ephrin type-B receptor 1 (Homo sapiens) (UniProt P54762).
T1 sequence (whole entry): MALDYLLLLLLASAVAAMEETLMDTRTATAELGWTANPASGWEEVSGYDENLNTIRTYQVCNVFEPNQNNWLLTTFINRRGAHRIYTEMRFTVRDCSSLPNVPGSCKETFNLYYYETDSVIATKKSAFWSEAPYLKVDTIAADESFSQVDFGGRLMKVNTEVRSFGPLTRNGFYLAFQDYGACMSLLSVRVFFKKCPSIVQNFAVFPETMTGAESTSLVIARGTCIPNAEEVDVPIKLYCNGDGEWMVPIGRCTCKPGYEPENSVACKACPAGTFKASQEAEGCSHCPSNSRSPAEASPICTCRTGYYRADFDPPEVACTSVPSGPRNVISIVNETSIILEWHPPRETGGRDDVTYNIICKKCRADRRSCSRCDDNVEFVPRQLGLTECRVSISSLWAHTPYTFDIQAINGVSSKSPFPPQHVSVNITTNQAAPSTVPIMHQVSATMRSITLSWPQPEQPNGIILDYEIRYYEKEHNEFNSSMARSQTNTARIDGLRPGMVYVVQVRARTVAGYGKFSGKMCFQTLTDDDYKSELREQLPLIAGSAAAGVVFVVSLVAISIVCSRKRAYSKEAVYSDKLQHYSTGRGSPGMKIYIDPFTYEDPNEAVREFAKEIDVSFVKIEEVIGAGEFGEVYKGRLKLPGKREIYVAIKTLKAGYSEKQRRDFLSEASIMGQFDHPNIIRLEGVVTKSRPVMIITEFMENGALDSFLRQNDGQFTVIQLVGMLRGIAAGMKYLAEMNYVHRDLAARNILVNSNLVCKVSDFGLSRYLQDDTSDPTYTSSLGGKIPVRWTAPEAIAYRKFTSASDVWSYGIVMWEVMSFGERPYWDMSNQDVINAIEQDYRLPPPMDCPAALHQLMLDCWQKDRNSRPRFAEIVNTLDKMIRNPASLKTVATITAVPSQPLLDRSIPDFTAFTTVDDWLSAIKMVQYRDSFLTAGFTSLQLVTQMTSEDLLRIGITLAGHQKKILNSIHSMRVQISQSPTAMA
Conditions: at 10 µM; call rule not given here.

Test [2] deals with T2, Ephrin type-B receptor 2 (Homo sapiens) (UniProt P29323).
T2 sequence (whole entry): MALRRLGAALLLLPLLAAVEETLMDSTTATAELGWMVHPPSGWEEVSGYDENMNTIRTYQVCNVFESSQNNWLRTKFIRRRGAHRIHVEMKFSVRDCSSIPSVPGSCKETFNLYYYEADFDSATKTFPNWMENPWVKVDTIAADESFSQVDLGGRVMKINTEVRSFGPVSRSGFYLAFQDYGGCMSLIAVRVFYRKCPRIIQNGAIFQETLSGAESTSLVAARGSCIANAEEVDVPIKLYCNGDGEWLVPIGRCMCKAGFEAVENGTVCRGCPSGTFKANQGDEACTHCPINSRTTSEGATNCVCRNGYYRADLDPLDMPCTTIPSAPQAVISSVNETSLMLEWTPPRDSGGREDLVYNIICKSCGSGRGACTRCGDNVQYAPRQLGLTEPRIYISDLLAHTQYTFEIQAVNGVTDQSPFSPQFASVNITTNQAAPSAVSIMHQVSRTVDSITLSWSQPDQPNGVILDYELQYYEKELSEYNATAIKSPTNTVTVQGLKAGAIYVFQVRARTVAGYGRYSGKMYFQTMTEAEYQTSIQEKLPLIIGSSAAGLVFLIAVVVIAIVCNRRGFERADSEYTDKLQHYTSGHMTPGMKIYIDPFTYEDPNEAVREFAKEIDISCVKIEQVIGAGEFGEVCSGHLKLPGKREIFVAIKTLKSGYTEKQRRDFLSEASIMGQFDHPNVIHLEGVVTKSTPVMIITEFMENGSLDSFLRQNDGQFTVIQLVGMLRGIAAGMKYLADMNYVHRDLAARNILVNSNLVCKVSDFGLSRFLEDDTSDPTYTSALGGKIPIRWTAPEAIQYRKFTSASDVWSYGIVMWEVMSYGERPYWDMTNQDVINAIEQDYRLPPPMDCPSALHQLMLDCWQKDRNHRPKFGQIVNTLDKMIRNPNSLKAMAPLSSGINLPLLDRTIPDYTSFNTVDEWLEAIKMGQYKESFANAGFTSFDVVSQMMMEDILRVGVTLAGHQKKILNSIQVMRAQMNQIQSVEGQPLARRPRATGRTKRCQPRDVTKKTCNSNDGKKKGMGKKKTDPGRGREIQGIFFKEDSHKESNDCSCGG
Conditions: at 1 µM.

The target in test [3] is T2, Ephrin type-B receptor 2 (Homo sapiens). Conditions: at 10 µM.
In test [4] the target is T3, Ephrin type-B receptor 3 (Homo sapiens) (UniProt P54753).
T3 sequence (whole entry): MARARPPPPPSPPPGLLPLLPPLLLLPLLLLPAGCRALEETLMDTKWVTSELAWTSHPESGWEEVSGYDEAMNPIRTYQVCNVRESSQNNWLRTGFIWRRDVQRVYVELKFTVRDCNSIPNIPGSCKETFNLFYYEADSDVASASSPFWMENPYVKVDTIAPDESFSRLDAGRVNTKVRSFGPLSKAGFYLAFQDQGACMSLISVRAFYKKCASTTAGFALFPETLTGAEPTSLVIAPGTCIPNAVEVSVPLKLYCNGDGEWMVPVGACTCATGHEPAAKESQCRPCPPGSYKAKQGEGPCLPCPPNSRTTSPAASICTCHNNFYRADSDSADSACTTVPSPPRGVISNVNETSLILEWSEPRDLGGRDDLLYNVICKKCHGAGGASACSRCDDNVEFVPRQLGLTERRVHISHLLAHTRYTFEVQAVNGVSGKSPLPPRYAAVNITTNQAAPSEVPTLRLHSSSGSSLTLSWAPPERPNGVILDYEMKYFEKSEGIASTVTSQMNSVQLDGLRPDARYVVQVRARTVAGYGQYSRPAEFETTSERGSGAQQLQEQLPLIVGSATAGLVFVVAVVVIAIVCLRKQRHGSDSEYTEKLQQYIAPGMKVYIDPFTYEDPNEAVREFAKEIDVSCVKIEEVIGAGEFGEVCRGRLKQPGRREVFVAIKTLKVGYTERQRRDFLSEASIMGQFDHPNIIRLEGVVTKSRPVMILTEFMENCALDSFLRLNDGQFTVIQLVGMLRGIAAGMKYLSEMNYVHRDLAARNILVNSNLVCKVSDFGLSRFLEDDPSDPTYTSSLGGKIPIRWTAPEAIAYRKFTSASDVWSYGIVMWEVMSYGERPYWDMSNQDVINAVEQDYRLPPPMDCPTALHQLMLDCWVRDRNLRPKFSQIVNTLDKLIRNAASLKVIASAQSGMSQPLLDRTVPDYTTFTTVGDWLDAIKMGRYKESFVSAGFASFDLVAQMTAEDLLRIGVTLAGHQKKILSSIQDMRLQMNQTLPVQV
To be noted: at 1 µM.

For test [5], the target named is T3, Ephrin type-B receptor 3 (Homo sapiens). Conditions: at 10 µM.
Test [6] addresses T4, Ephrin type-B receptor 4 (Homo sapiens) (UniProt P54760).
T4 sequence (whole entry): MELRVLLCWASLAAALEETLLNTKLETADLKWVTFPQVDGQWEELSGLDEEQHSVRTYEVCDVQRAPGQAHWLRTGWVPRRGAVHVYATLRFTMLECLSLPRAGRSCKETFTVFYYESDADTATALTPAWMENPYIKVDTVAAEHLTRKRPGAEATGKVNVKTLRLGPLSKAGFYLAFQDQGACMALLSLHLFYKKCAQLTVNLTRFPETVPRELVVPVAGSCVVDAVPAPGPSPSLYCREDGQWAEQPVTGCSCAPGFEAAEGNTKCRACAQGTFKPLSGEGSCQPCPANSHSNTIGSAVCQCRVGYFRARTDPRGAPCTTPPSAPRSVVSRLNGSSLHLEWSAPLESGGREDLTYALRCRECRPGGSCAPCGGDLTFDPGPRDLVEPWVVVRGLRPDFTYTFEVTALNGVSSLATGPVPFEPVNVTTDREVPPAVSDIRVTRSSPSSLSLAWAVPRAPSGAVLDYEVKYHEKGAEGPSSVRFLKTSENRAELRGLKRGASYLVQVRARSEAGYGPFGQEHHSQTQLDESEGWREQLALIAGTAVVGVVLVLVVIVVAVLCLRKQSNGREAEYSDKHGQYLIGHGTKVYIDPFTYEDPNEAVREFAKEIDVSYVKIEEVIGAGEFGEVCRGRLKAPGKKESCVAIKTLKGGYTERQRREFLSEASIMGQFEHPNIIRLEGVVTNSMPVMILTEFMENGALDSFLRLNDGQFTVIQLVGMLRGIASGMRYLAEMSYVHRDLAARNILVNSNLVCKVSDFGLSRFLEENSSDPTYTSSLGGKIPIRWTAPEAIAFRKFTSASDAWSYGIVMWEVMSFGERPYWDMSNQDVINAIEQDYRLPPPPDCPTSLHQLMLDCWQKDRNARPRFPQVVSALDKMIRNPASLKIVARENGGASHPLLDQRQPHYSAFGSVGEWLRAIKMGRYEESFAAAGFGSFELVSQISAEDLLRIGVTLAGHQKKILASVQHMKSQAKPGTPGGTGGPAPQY
Conditions: at 1 µM.

The target of test [7] is T4, Ephrin type-B receptor 4 (Homo sapiens). To be noted: at 10 µM.
Test [8] has as its target Receptor tyrosine-protein kinase erbB-4 (Homo sapiens) (UniProt Q15303). To be noted: at 1 µM.
Test [9] shares this target. To be noted: at 10 µM.
Test [10] addresses Focal adhesion kinase 1 (Homo sapiens) (UniProt Q05397). To be noted: at 1 µM.

Sequence of Receptor tyrosine-protein kinase erbB-4 (Homo sapiens) (Q15303 whole entry): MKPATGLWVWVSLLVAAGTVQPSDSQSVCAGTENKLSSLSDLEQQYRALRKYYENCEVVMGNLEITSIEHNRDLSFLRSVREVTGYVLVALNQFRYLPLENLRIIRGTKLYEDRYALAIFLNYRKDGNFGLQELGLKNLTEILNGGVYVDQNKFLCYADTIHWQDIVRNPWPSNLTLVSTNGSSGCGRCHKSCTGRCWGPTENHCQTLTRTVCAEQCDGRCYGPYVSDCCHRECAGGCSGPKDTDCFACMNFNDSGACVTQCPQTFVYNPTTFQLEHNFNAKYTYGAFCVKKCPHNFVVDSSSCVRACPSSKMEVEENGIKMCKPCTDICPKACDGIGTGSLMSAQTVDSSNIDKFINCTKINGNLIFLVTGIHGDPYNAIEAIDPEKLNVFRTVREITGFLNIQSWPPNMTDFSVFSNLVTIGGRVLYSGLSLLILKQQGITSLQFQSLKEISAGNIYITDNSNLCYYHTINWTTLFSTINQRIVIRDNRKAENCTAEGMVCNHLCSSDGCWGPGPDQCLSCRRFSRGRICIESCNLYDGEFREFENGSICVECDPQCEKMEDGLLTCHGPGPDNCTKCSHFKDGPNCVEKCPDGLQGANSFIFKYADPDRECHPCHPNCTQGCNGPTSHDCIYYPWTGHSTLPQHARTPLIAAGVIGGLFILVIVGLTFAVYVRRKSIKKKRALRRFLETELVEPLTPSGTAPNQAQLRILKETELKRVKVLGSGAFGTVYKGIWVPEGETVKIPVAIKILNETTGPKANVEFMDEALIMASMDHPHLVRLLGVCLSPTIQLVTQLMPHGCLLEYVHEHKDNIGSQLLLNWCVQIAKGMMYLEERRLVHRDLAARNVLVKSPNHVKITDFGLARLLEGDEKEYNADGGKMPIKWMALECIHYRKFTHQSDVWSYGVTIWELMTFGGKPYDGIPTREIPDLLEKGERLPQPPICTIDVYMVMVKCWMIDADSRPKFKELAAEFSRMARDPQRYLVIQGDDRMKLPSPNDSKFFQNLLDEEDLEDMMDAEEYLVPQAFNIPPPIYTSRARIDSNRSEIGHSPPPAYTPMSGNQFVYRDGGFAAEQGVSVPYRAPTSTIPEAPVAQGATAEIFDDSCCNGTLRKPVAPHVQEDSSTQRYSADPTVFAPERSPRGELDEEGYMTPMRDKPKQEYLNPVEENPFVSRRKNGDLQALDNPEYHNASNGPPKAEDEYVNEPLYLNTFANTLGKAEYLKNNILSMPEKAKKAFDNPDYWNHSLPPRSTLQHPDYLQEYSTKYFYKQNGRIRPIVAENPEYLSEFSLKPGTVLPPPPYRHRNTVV
Sequence of Focal adhesion kinase 1 (Homo sapiens) (Q05397 2-1052 limits assumed): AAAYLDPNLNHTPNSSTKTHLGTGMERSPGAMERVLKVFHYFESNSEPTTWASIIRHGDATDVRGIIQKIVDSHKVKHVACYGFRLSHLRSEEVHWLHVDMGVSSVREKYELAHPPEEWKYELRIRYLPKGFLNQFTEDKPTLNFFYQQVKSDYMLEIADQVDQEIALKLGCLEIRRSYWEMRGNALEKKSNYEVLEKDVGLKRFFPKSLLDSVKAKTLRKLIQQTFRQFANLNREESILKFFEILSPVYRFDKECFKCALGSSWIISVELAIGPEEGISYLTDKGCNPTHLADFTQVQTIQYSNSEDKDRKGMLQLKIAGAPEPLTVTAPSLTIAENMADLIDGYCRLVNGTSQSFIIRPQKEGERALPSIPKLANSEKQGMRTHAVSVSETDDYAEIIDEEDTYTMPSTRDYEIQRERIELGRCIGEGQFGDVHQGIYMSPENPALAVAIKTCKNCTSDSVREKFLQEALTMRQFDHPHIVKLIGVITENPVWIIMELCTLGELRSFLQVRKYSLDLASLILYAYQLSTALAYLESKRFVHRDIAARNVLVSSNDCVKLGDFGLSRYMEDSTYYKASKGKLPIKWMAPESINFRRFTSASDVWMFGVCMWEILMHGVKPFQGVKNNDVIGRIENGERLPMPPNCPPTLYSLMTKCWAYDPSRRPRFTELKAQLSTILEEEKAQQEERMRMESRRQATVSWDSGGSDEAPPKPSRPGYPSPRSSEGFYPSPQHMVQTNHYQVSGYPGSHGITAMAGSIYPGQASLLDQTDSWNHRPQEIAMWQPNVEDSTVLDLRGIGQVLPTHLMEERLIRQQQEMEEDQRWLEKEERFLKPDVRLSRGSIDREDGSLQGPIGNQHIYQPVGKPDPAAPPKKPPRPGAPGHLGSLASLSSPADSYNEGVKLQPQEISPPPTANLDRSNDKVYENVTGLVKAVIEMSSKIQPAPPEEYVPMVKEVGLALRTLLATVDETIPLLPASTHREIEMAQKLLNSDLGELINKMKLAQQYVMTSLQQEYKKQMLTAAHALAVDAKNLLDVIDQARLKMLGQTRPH

Usually residual activity stands for the signal under treatment as a percentage of the control signal. For the molecule `Oc1ccc(Nc2nc(-c3ccc(Cl)cc3)cs2)cc1`, the residual activity in [1] is 78%; in [2] it was 108%; in [3] it was 109%; in [4], 88% (inactive); in test [5] it was 95%; in test [6], 109%. In addition, the residual activity amounted to 92% in [7], 132% in test [8], 128% in test [9] and 108% in test [10].
In the case of `CC#CC(=O)Nc1cc2c(Nc3ccc(F)c(Cl)c3)ncnc2cn1`, the residual activity in test [1] is 98%; in test [2], 110%; in test [3] it was 107%; in test [4], 115% (inactive); in [5] it was 102%; in test [6] it was 87%. The residual activity in test [7] was 108%; in test [8], 16%; in [9], 14%; in test [10], 133%.
For `Cc1nc(-c2ccccc2)c(-c2ccncc2)o1`, the residual activity in [1] was 55%; in test [2], 36%; in test [3], 31%; in [4], 126% (inactive); in [5] it was 107%; in test [6] it was 105%. Besides, the residual activity in test [7] came out at 79%; in test [8], 118%; in test [9], 110%; in test [10], 111%.
For `CO[C@H]1C[C@@H]2CC[C@@H](C)[C@@](O)(O2)C(=O)C(=O)N2CCCC[C@H]2C(=O)O[C@H]([C@H](C)C[C@@H]2CC[C@@H](O)[C@H](OC)C2)CC(=O)[C@H](C)/C=C(\C)[C@@H](O)[C@@H](OC)C(=O)[C@H](C)C[C@H](C)/C=C/C=C/C=C/1C`, the residual activity in test [1] is 105%; in [2], 121%; in [3], 105%; in test [4], 100% (inactive); in [5], 57%; in [6], 112%. For the same molecule, the residual activity in test [7] turned out to be 147%; in test [8], 106%; in [9] it was 130%; in [10] it was 118%.
Regarding `Cc1ccc(S(=O)(=O)/C=C/C#N)cc1`, the residual activity is 92% in test [1]; 122% in [2]; 126% in [3]; 118% (inactive) in test [4]; 111% in test [5]; 97% in test [6]. For the same molecule, the residual activity worked out at 90% in test [7], 95% in [8], 90% in test [9] and 105% in [10].
`Nc1cccc(-c2cc3c(Oc4cccc(O)c4)ncnc3[nH]2)c1`: the residual activity in test [1] is -1%; in test [2] it was 4%; in test [3], -1%; in [4], 105% (inactive); in test [5] it was 90%; in test [6], 2%. The residual activity in [7] is -3%; in test [8] it was 71%; in [9] it was 19%; in [10], 87%.
With `COc1ccc(S(=O)(=O)N(CCO)c2ccccc2CN(C)C/C=C/c2ccc(Cl)cc2)cc1`, the residual activity is 90% in test [1]; 115% in [2]; 120% in [3]; 112% (inactive) in [4]; 107% in test [5]; 86% in test [6]. In addition, the residual activity in test [7] is 79%; in test [8], 110%; in test [9], 77%; in test [10], 93%.
For the molecule `O=[N+]([O-])c1ccc(-c2nc(-c3ccc(F)cc3)c(-c3ccncc3)[nH]2)cc1`, the residual activity in test [1] is 94%; in test [2], 111%; in test [3] it was 109%; in test [4] it was 126% (inactive); in [5], 82%; in test [6], 89%. Besides, the residual activity in test [7] is 76%; in [8], 76%; in [9], 75%; in test [10], 107%.
As to `COc1cc2ncnc(Nc3ccc(O)c(Br)c3)c2cc1OC`, the residual activity was 10% in [1]; 65% in [2]; 1% in test [3]; 99% (inactive) in test [4]; 123% in test [5]; 19% in test [6]. Also, the residual activity in test [7] is 0%; in [8], 16%; in test [9], -1%; in [10], 106%.
